Hits are enriched below; roughly 4.8% of the tested compounds scored in any of these assays.
IL1B secr inh: blocks inflammasome-driven IL-1 beta release. THP-1 LPS/ATP IL-1B secretion, AlphaLISA, 16 h; hits give low values. activity change, % at 57.5 µM. 360,000 tested, 4.7% active. AID 743279; in the data active = activity change below about -50%; inconclusive = mostly about -30% to -49%; note: % is set by controls: 0 for no effect and ±100 for the full control effect
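Secreted IL-1B measured by AlphaLISA bead assay after 16 h compound exposure of THP-1 cells; compounds (final up to 57.5 uM) added 1 h before LPS (250 ng/mL) and ATP (1.25 mM) stimulation; lower signal means less secretion.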
ATXN viability: cell viability loss in ATXN counter-screen; Potency, µM (series often up to 56.7 µM), hits mostly cytotoxic; S2 cells (HEK-293 line with an ATXN2-luciferase reporter) viability, CellTiter-Fluor protease fluorescence, 24 h; 400,000 tested, 0.49% active; note: potency is the fitted concentration of half-maximal effect; nearly all actives have a fitted effect of over 40% in size
USP2a block: USP2a (human) protease inhibition; USP2 core, Ub-CHOP2 coupled fluorogenic reporter, 485/531; 330,000 tested, 0.01% active; Potency, µM (titrated, usually from 38.3 µM), for inactives: top-dose activity change, negative = inhibition, most hits filed as inhibitors;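 note: potency is the fitted concentration of half-maximal effect; plate controls were DMSO wells for no effect and full inhibition by NEM control for full effect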
Target sequence (O75604 whole entry, looked up): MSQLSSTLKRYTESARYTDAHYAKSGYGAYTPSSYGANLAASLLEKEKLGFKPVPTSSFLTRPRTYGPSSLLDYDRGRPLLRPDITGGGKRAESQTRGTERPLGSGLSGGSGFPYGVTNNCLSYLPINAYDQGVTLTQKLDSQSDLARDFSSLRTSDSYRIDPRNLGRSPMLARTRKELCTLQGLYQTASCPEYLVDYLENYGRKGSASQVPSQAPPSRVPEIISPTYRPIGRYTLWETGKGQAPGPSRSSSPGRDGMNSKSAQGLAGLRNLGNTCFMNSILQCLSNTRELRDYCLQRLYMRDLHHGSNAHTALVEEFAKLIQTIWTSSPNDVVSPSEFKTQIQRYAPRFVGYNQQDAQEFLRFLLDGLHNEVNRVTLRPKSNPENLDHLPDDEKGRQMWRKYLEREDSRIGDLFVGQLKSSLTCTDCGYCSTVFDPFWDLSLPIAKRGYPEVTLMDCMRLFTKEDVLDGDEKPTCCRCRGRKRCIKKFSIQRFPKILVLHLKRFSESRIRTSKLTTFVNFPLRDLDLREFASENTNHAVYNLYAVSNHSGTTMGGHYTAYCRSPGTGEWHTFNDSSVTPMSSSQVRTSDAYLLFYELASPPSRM
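Cell-free coupled assay: 10nM USP2 core preincubated 30min RT with compound in Tris-HCl pH 8.0/CaCl2/CHAPS buffer, then 25nM Ub-CHOP2 and 25nM reporter substrate; fluorescence (Ex 485/Em 531) read after 60min RT, normalized to NEM inhibition, concentration-response curves fitted.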
ATXN2 expr inh: inhibitors of ATXN2 expression | HEK-293 ATXN2-luciferase reporter, luminescence, 24 h | Potency, µM (series often up to 57 µM), without a hit: at the highest dose activity change, negative = inhibition, most hits filed as inhibitors | 360,000 tested, 0.72% active | AID 1745845; note: potency is the fitted concentration of half-maximal effect; % is set by controls: 0 for no effect and ±100 for the full control effect; nearly all actives have a fitted effect of over 55% in size
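ATXN2-luciferase reporter cells (luciferase flanked by upstream and downstream ATXN2 gene portions) were treated 24 h at 37 °C with compounds at up to 57 uM. SteadyGlo luminescence gave expression; GF-AFC fluorescence gave viability.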
USP1 inh: USP1/UAF1 (human) deubiquitinase inhibition; O94782; recombinant USP1/UAF1, Ub-Rhodamine cleavage fluorescence; Potency, µM (titrated, usually from 57.1 µM), for the others: at the highest dose activity change, negative = inhibition, hits mostly inhibitors; 390,000 tested, 0.23% active; AID 743255; note: potency is the fitted concentration of half-maximal effect; % is set by controls: 0 for no effect and ±100 for the full control effect; nearly all actives have a fitted effect of over 60% in size
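In this screen, compounds sit with the deubiquitinase complex (1nM) for 15 min at room temperature before Ub-Rho is added at 150nM final. Fluorescence rise is then followed for 6 reads every 60 seconds.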
Numbers without * were called inactive; i = inactive; ? = inconclusive; · = not tested or not shown; [ ] = another dose, or the depositor's remark. Unless noted, calls come from the whole dose curve; as a rule, active = well fitted curve in the direction sought with a large enough effect; inconclusive = small, poorly fitted or top-dose-only effect, or another doubt; inactive = no such curve, though single readings can be large; an effect the other way counts as inactive or inconclusive.

SMILES	IL1B secr inh	ATXN viability	USP2a block	ATXN2 expr inh	USP1 inh
C=CCC[C@@H](Cc1ccc(F)cc1)C(=O)OC[C@@H](Cc1c[nH]c2ccccc12)NC(=O)[C@@H](CC=C)CC(=O)NCCO	-64.6*	31.6µM*	-1.9%	?	-22.6%
CCOC(=O)Cn1cc(C(=O)C(C)(C)C)c2ccccc21	0.0	i	0.6%	-12.5%	-22.1%
O=C(CC1C(=O)NCCN1CC1CCCCC1)NCc1cc(F)ccc1F (stereo not drawn)	-10.5	i	-0.2%	-23.2%	-0.2%
O=C(CCl)N(CCCNC(=O)C(F)(F)F)c1ccc([N+](=O)[O-])cc1	-100.5*	?	-0.4%	-23.2%	-14.2%
COc1cccc(C(NC(C)=O)c2nc(-c3ccccc3)cs2)c1 (stereo not drawn)	-14.7	i	·	5.6%	·
CC(CCCN(C)C)C(Cc1ccccc1)c1ccccc1 (stereo not drawn)	-65.6*	i	·	-27.5%	-9.4%
CCOc1cc(CN2CCN(CCc3ccccc3)C(CCO)C2)ccc1OC (stereo not drawn)	-68.9*	i	-1.2%	-9.4%	-11.9%
CCOC(=O)Cn1cc(C(=O)c2ccco2)c2ccccc21	24.7	?	-0.2%	31.6µM*	-6.8%
COc1c(C)cc(C(O)c2ncc(-c3ccc(C(F)(F)F)cc3)[nH]2)cc1C (stereo not drawn)	18.2	i	·	-9.1%	·
CCn1c(N2CCN(CC(=O)c3c(C)n(C)c4ccccc34)CC2)nc2c1c(=O)[nH]c(=O)n2C	-70.7*	i	2.3%	-9.1%	-15.6%
Cc1cc(C)c(NC(=O)CN2C(=O)CCSc3ccc(S(=O)(=O)N4CCCC4)cc32)c(C)c1	·	·	·	·	-16.0%
Cc1ccc(NC(=O)CSc2ccc(Br)cc2)cc1S(=O)(=O)N1CCOCC1	?	i	-1.0%	?	-7.3%
N#CC1(C#N)CC(C=O)=C(N)C1(C#N)CC(=O)C12CC3CC(CC(C3)C1)C2 (stereo not drawn)	-102.4*	?	3.6%	?	-18.4%
NC(=O)Cn1c(=O)n(CCCCCC(=O)NCc2ccc3c(c2)OCO3)c(=O)c2sccc21	·	·	·	·	-1.0%
COc1ccccc1NC(=S)N(Cc1ccccc1)Cc1cccs1	-4.1	i	-7.9%	-16.9%	-14.7%
CSc1ncc2c(n1)-c1ccccc1N(Cc1ccccc1C)S2(=O)=O	·	i	·	-5.6%	-29.9%
CC1(C)CC(=O)C2=C(C1)OC(N)=C(C#N)C2C#Cc1ccccc1 (stereo not drawn)	-96.3*	?	-0.3%	9.0%	-14.6%
O=C(NCc1ccncc1)c1cnn(-c2nccc(-c3cccs3)n2)c1C1CC1	·	i	·	·	·
Cc1cc([N+](=O)[O-])ccc1NC(=O)Nc1ccc(F)cc1F	-82.0*	i	2.5%	-24.0%	-21.2%
C[C@]12CCC(=O)C=C1CC[C@@H]1[C@@H]2[C@@H](O)C[C@]2(C=O)[C@@H](C(=O)CO)CC[C@@H]12	-21.4	i	0.3%	-10.1%	8.8%
CC1=C(C(=O)Nc2cc(C(=O)N(C)Cc3ccccc3)ccc2C)SCCO1	-54.8*	i	2.1%	1.4%	-19.6%
C=C1C(=O)[C@]23C[C@H]1CC[C@H]2[C@]1(C)[C@@H](O)CC[C@@](C)(C(=O)O)[C@H]1C[C@@H]3O	-75.2*	·	·	?	·
C[C@H](NC(=O)C(=O)Nc1ccccc1C(C)(C)C)C(=O)N[C@@H](CC(=O)O)C(=O)COc1c(F)c(F)cc(F)c1F	·	·	·	-0.3%	·
O=C(CN1CCC(n2nnc3cc(C(F)(F)F)ccc32)CC1)Nc1ccc2c(c1)CCC2	-50.3*	i	-0.1%	-22.4%	-9.6%
O=C(/C=C/c1cccc(Cl)c1)Nn1c(-c2cccs2)nc2ccccc2c1=O	-54.9*	i	0.8%	-8.6%[11.3 µM]	-9.6%
SMILES	IL1B secr inh	ATXN viability	USP2a block	ATXN2 expr inh	USP1 inh
CN(C)CCCN(C(=O)c1ccc(S(=O)(=O)N2CCc3ccccc3C2)cc1)c1nc2c(F)cccc2s1	-51.1*	i	-1.6%	-21.3%	-13.2%
Cc1cc(=O)oc2c(C)c(OCC(=O)NC3CC(C)(C)NC(C)(C)C3)ccc12	-23.0	i	0.3%	-6.3%	-18.4%
C=CCNC1=C(Cl)C(=O)N(Cc2ccccc2)C1=O	?	i	2.7%	0.5%	-10.2%
Cc1c2cnn(CC(=O)N3CCN(c4ccccc4)CC3)c(=O)c2c(C)n1Cc1ccccc1Cl	·	·	·	·	-3.8%
Cc1c(Nc2cc(Cl)c3nonc3c2[N+](=O)[O-])c(=O)n(-c2ccccc2)n1C	-104.6*	28.2µM*	-0.4%	?	-6.4%
CCN(CC(=O)Nc1c(F)cccc1F)C(=O)COc1ccc2c(c1)CCC2	-12.5	i	-1.5%	-0.2%	-9.3%
O=C(C#Cc1ccccc1)Nc1ccc(F)cc1	-96.9*	i	-1.4%	14.7%	-11.9%
Cc1c(C(=O)NCC2(c3ccccc3)CCOCC2)cnn1-c1nccc(-c2ccco2)n1	·	i	·	·	·
COc1ccc(C(=O)/C=C/c2ccc(O)cc2)cc1	-57.3*	i	4.2%	0.2%	-11.5%
O=C(/C=C/C=C/c1ccccc1)CC1(O)C(=O)N(CCc2ccccc2)c2ccccc21 (stereo not drawn)	-100.1*	i	0.1%	-15.9%	-15.0%
COc1ccccc1N=c1oc2cc(O)ccc2cc1C(=O)NCC1CCCO1 (stereo not drawn)	-0.8	i	2.0%	-13.2%	-26.3%
Cc1cn2c(=O)cc(COc3ccc(Cl)cc3)nc2s1	·	i	·	8.6%	-3.7%
COc1ccc(CC2=NN3C([C@@H](CCc4ccccc4)[C@@H](C)O)=NC(C)C3C(=O)N2)cc1OC (stereo partly drawn)	·	·	·	42.7%	·
CCN(CC)CCn1c2c(c(SCC(=O)Nc3cc(C)cc(C)c3)nc1=O)CCC2	-3.9	i	-3.3%	12.1%	-7.5%
CCC(c1nnnn1Cc1ccccc1)N(Cc1ccco1)Cc1cc2cc(OC)ccc2[nH]c1=O (stereo not drawn)	-54.0*	?	2.1%	-18.7%	-21.9%
O=C(CN1C(=O)S/C(=C\C=C\c2ccccc2)C1=O)Nc1ccc(O)cc1	-53.8*	i	-3.7%	47.0%	-16.2%
COc1ccccc1NCC(=O)N/N=C/c1c(O)ccc2ccccc12	170.9	i	7.9%	2.51µM*	-6.2%
CCCCc1nnc(NC(=O)CN2C(=O)NC3(CCCCC3)C2=O)s1	0.0	i	-1.0%	-6.3%	-3.2%
COc1cccc(-n2cnc3scc(-c4cccs4)c3c2=O)c1	-64.4*	i	-7.2%	0.2%	-13.0%
CCN(CC)CCCN(C(=O)c1cccs1)c1nc(-c2ccc(OC)cc2)cs1	?	?	0.0%	-30.5%	-15.6%
Cc1cccc(NC(=O)CCN2CCN(c3ccccc3F)CC2)c1	·	i	·	-10.7%	-25.9%

High-throughput results as filed in PubChem BioAssay.
